The campaign covered roughly 53,000 compounds. About 900 (1.7%) showed an effect of 50% or more. Many of the other results were omitted from the sample, so strong results are more common in it than they were.

This is an account of results in ChEMBL document CHEMBL3988442, “University of Dundee, Small-Polar-MMV Screening Library” (2021).

The assay relates to Mycobacterium tuberculosis. The assay can be described thus: Cornell - Phenotypic assay to identify agents that inhibit growth of Mycobacterium tuberculosis. It counts as functional. Details: scale not given: direction of the effect not stated beside the values. Particulars: 10 mM as filed; unlikely as a test dose.
`CCCC(=O)N(CCN1CCOCC1)c1nc2c(OC)ccc(C)c2s1.Cl`: the “Percent Effect” value is listed as -1.479%.
For `Fc1cccc(CN2CCC(c3noc(-c4ccncc4)n3)CC2)c1F` the value was 8.868%; for `Cn1c(C(=O)N2CCC(CC(N)=O)CC2)c(Cl)c2ccccc21`, -5.817%.
To `Cc1nc(C)c(C(=O)N2CCc3nnc(C4CCCN4C)n3CC2)s1` (centres undefined) belongs 53.89%; to `Clc1ccc(COCC2CCN(Cc3ccccn3)CC2)cc1.O=C(O)C(=O)O`, 33.78%.
For `CC(=O)N1CCN([C@@H]2CN(C(=O)c3ccccc3C)C[C@H]2O)CC1` the value was -3.259%; for `COc1ccccc1CCNS(=O)(=O)N1CCOCC1`, -2.569%.
`CCSc1cccc(NCc2cccnc2)c1`: the “Percent Effect” value stood at 12.75%.
For `O=C1NCC2(CCCN(c3ncnc4c3CCC4)CC2)O1` (centres undefined) the value was 11.26%.
Take `CCOC(=O)Cn1ccc(NC(=O)Cc2ccccc2F)n1`: the “Percent Effect” value is listed as 99.82%.
For `CNc1ccnc(NCC(=O)Nc2cc(C)ccc2OC)n1` the value was -15.75%; for `CCC(=O)Nc1ccc2c(c1)C1(CCOCC1)CN2CCF.O=C(O)C(F)(F)F`, 2.387%.
Consider `O=C(C1CC1)N(Cc1ccc2cc[nH]c2c1)C1CC1`, for which the “Percent Effect” value amounted to 42.2%.
`N#Cc1cn[nH]c1NCc1cc(I)cc(I)c1O`: the “Percent Effect” value is 104.4%.
Regarding `O=S(=O)(NC1CCCCC12OCCO2)c1ccc2c(c1)OCCO2` (centres undefined), the “Percent Effect” value turned out to be 44.93%.
Consider `O=C(O)C(F)(F)F.O=C(O)C(F)(F)F.O=C(O)c1c(-c2cccnc2)ncc2c1CCN(Cc1ccccn1)C2`, for which the “Percent Effect” value was -51.27%.
Regarding `CC(C)[C@H](N)C(=O)N1CCSc2ccccc2C1.Cl`, the “Percent Effect” value is reported as 15.34%.
Regarding `c1cnc2[nH]c(C3CCCC3)c(CN3CCOCC3)c2c1`, the “Percent Effect” value is listed as 24.1%.
Turning to `CCc1cc(NCc2ccccc2CN2CCCC2)n2ncnc2n1`, the “Percent Effect” value was found to be -6.247%.
As to `COCC(=O)NCCc1nc2cc(-c3ccc(OC)cc3)ncn2n1`, the “Percent Effect” value was 48.11%.
Turning to `Cc1cnn(C2CCCN(C(=O)c3cc(C)sc3C)C2)c1` (centres undefined), the “Percent Effect” value was 1.503%.
Take `CC(C)NC(=O)CCC(=O)N1CCC(c2noc3cc(F)ccc23)CC1`: the “Percent Effect” value was -48.35%.
Regarding `O=C(Nc1ccnc2ccnn12)c1ccc(N2CCC(O)CC2)cc1`, the “Percent Effect” value was found to be 85.62%.
As to `c1ccc(Cn2cccn2)c(CNCC2CNc3ccnn3C2)c1` (centres undefined), the “Percent Effect” value is given as -42.61%.
`COCCn1ccc2c(C(=O)NC(C)C)cccc21`: the “Percent Effect” value is given as 10.53%.
Take `CC(C)c1nc(C2CCCN2CCCc2nc3ccccc3o2)no1` (centres undefined): the “Percent Effect” value amounted to 73.44%.
With `O=C(NC1CCN(CC2CCCC2)C1)N1CCC(OCC2CC2)CC1` (centres undefined), the “Percent Effect” value was 51.36%.
For `CCNCCOc1ccc(-c2cc(N)nc3[nH]ccc23)cc1`, the “Percent Effect” value stood at 21.99%.
With `Cc1nc(C)n(CC(=O)N2CCCC(c3cc4ccccc4cn3)C2)n1` (centres undefined), the “Percent Effect” value stood at -16.13%.
Turning to `COc1ccc(C2CNCCN2C(=O)c2cccc3cccnc23)cc1` (centres undefined), the “Percent Effect” value is recorded as -23.3%.
`C[C@@H]1CN(C2CCN(Cc3nn(C)c4cccc(Cl)c34)CC2)C[C@H](C)O1`: the “Percent Effect” value is on record as -20.95%.
For `O=C(NCCCN1CCCC1=O)c1nc(-c2ccc3[nH]ccc3c2)no1` the value was 3.66%; for `CS(=O)(=O)N1CCCC(C(=O)Nc2cnn(Cc3ccc(Cl)cc3)c2)C1` (centres undefined), 6.456%; for `O=C(O)C(F)(F)F.O=C1COC2(CCN(Cc3cccs3)CC2)CN1c1cncnc1`, 13.06%.
To `CNc1ccc(C2CN(c3cc(C)ncn3)CCO2)nc1` (centres undefined) belongs 34.11%; to `CNC(=O)c1cnn2c(C3CCCN3)ccnc12` (centres undefined), -26.66%; to `CCOC(=O)c1cc(C(C)(O)CCC=C(C)C)on1` (centres undefined), 106.6%.
Consider `NC(=O)C1CN(C(=O)Nc2ccccc2SC2CCCC2)CCO1` (centres undefined), for which the “Percent Effect” value worked out at 18.89%.
With `CC1CCN(C(=O)NCCc2cc(F)ccc2F)C1` (centres undefined), the “Percent Effect” value turned out to be 29.01%.
In the case of `Cc1ccccc1CC(=O)NCc1cnc(CC2CCN(C)CC2)cn1`, the “Percent Effect” value is 48.16%.
In the case of `c1cc(-c2nc3c(c(NCCc4c[nH]cn4)n2)CCNCC3)ccn1`, the “Percent Effect” value stood at -23.76%.
Take `O=C(Nc1nc2c(s1)CCC2)NC1CCCC1`: the “Percent Effect” value is 34.54%.
On to `Cc1cc(NS(=O)(=O)c2cccs2)ccc1-n1cccc1C(=O)O`, for which the “Percent Effect” value worked out at 31.6%.
For `O=C(COc1ccc2c(c1)CCC2)N1CCCC1c1ccc[nH]1` (centres undefined), the “Percent Effect” value is reported as 107.5%.
Regarding `NC(=O)C(NC(=O)COC1CCCC1)c1ccccc1` (centres undefined), the “Percent Effect” value is listed as 21.89%.
For `COc1cccc(CNC(=O)Cn2ccc3c(C)nn(C)c3c2=O)c1` the value was 4.678%; for `CNC(=O)C1CN(Cc2ccc(C#N)cc2F)c2ccccc2O1` (centres undefined), 105.9%; for `COC(=O)c1ccc(Cn2cnc(C#N)n2)cc1`, 33.09%.
`CCc1c(O)nc(SCC(=O)N(CC)CC)n(C(C)CC)c1=O` (centres undefined): the “Percent Effect” value came out at 4.731%.
To `O=C(NCCC1COc2ccccc2O1)c1ccc(-c2cc[nH]n2)nc1` (centres undefined) belongs 70.18%.
Turning to `CC(C)O[C@@H]1CC[C@H]2[C@H]1OCCN2C(=O)c1nn(C)c2ccccc12`, the “Percent Effect” value turned out to be 4.286%.
For `Cc1csc(CN(C)c2cc(C)nc3c(C)c(C)nn23)n1` the value was 39.72%; for `c1ccc(CN2CCC(CCNc3ncnc4c3CCNCC4)C2)cc1` (centres undefined), 21.24%.
As for `CC1c2cc(F)ccc2CCN1C(=O)c1[nH]c(=O)[nH]c(=O)c1N` (centres undefined), the “Percent Effect” value came out at 102.8%.
As to `CCCc1ccc(CN2CCC3(CCC(=O)N(CCO)C3)CC2)o1`, the “Percent Effect” value was 9.804%.
As for `c1ccc2oc(CCCN3CCCCC3Cn3cncn3)nc2c1` (centres undefined), the “Percent Effect” value was 60.48%.
On to `COc1ccccc1CNCc1nn(-c2ccccc2)c2c1CCC2`, for which the “Percent Effect” value worked out at 75.02%.
Take `O=C1CN([C@@H]2CC[C@@H](NS(=O)(=O)c3ccc(F)cc3)[C@H]2O)CCN1`: the “Percent Effect” value is 42.43%.
Consider `CCc1ccc(C(COC)NC(=O)c2ccc(C(N)=O)cc2)o1` (centres undefined), for which the “Percent Effect” value is 17.07%.
To `c1cc(CNCC2CNc3ccnn3C2)cc(OC2CCCCC2)n1` (centres undefined) belongs -14.29%.
Regarding `O=C(NCCc1cccs1)C1(N2CCCCC2)Cc2ccccc2C1`, the “Percent Effect” value came out at 15.22%.
Regarding `CC1CCC(NS(=O)(=O)CC(=O)NC(C2CC2)C2CC2)CC1` (centres undefined), the “Percent Effect” value was -19.5%.
For the molecule `CCc1nccn1C1CCCN(C(=O)c2csc(COC)n2)C1` (centres undefined), the “Percent Effect” value turned out to be 19.86%.
Regarding `COc1cccc(CN(C)C(=O)CN2CC(n3nc(C)cc3C)C2)c1`, the “Percent Effect” value amounted to 24.75%.
